# Results as given in ChEMBL document CHEMBL1157539, “Thousands of chemical starting points for antimalarial lead identification” (Nature, 2010).
# Tested on: Plasmodium falciparum
# Assay: GSK_TCMDC: Inhibition of Plasmodium falciparum 3D7 in whole red blood cells, using parasite LDH activity as an index of growth. Test compounds present at 2uM
# Type: functional
row,Structure (SMILES),Inhibition [%]
1,O=C(Nc1cccc(-c2cccc(-c3nc4cc(F)ccc4[nH]3)c2)c1)c1c[nH]cn1,100
2,O=C(Nc1ccc(Oc2ccccc2)cc1)N(Cc1ccc(-c2cccc(CN3CCNCC3)c2)cc1)C1CCN(Cc2ccccc2)CC1.O=C(O)C(F)(F)F,93
3,CC1(C)NC(N)=NC(=N)N1OCOc1ccc(Cl)cc1.Cl,94
4,CC(C)Nc1nc(NC2CCCCC2)nc(N2CCCCCCC2)n1,86
5,Cl.Nc1c(C(=O)NCCCCN2CCN(c3nsc4ccccc34)CC2)sc2ccccc12,86
6,COc1ccc2nccc([C@@H](O)CN3CCC(NCc4ccc5c(c4)NC(=O)C(C)(C)O5)CC3)c2c1.O=C(O)C(=O)O,100
7,O=S(=O)(Nc1cccc(CCN2CCCCC2CCN2CCCC2)c1)c1cccc2ccccc12 (stereo not given),97
8,COC(=O)c1cc(OC2CCOC2=O)cc2c1OC(C)(C)O2 (stereo not given),97
9,CC1CCN(CC[C@H]2CCCN2S(=O)(=O)c2cccc(NC(=O)c3cc4ccccc4s3)c2)CC1,97
10,COc1ccc(C(=O)N2CCc3cc4nccc(N5CCN6CCC[C@H]6C5)c4cc32)cc1,98
11,CN1CCCN(c2ccnc3cc4c(cc23)N(C(=O)c2ccc(Cl)cc2Cl)CC4)CC1.Cl,100
12,CCCCCCCN1CC[C@@H](C[C@H](N)Cc2ccnc3ccc(OC)cc23)[C@@H](CC)C1.O=C(O)C(=O)O,91
13,Cc1ccc(CCNCC(O)c2cccc(C(F)(F)F)c2)cc1.Cl (stereo not given),94
14,CCN(CC)c1nc(Nc2cc(C)ccc2C)nc(Nc2ccccc2O)n1,100
15,Nc1nc(N)c2c(ccc3c2ccn3Cc2cccc3ccccc23)n1,99
16,N#Cc1ccc(-c2cnc3ccc(NCCc4cccnc4)nn23)cc1,99
17,NC(Cc1cccc(I)c1)C(=O)NCC1CCCO1.O=C(O)C(F)(F)F (stereo not given),98
18,COc1ccc(Cn2c(Nc3cccc(C(F)(F)F)c3)nc3ccc(C(=O)NCCN4CCCC4)cc32)cc1Cl,100
19,CCCCSc1c(CNCCCCCCNCc2ccc3ccccc3c2SCCCC)ccc2ccccc12.CS(=O)(=O)O,93
20,CCCCN1CCN(CCCCNc2c3ccccc3nc3ccccc23)CC1.Cl,100

row,Structure (SMILES),Inhibition [%]
1,CN1CCCc2cc(NC(=O)c3cc(-c4ccc(Cl)cc4)cs3)ccc2C1.O=C(O)C(F)(F)F,100
2,Cc1cccc(Cn2c(C(N)=O)nn(-c3ccc([N+](=O)[O-])cc3C#N)c2=S)c1,100
3,CN(CCCNCc1cccc2ccccc12)CCCNCc1cccc2ccccc12.Cl,100
4,C[C@H](Cc1ccc(OCCCCCCOc2ccc(C[C@@H](C)NC(=O)[C@H](O)c3cccc(Cl)c3)cc2)cc1)NC[C@H](O)c1cccc(Cl)c1,99
5,Nc1ncc(-c2ccc3nccc(-c4ccncc4)c3c2)cc1S(=O)(=O)N1CCOCC1,100
6,CN(C)CCOc1ccc2nc(-c3cccc(OCc4ccccc4)c3)[nH]c2c1C#N,100
7,CCn1c(-c2nonc2N)nc2c(-c3cc4ccccc4s3)ncc(C(=O)N3CCC(N)C3)c21.O=C(O)C(F)(F)F (stereo not given),98
8,Nc1ccc2[nH]cc(C3CCN(CC4CCC(NC(=O)/C=C/c5ccccc5Cl)CC4)CC3)c2n1 (stereo not given),100
9,Cc1nc2ccccn2c1C1(O)C(=O)Nc2c(Cl)cc(Cl)cc21 (stereo not given),95
10,Cc1csc2nc(-c3ccccn3)nc(Nc3ccncn3)c12.O=C(O)C(F)(F)F,97
11,CCC(NC(=O)c1ccccc1NC(=O)c1ccc(C)cc1)C(=O)OC (stereo not given),95
12,Cc1cc2[nH]c(-c3ccc(C(=O)NCCCN4CCN(c5cccc(Cl)c5)CC4)s3)nc2cc1Cl,100
13,CC(=O)Nc1nc(C(=O)Nc2ccc(-c3cccc(-c4nc5cccc(C)c5[nH]4)c3)cc2)cs1,100
14,Cc1cccc2nc(-c3ccc(-c4cccc(NC(=O)Nc5ccsc5)c4)s3)[nH]c12,100
15,C[C@@H](N/C(=N\c1ccc(-c2ccccc2)cc1)Nc1ccc(C#N)cc1O)c1ccc(Br)cc1,99
16,COc1ccc(CNC2Cc3ccccc3C2)cc1-c1ccc(S(=O)(=O)NCc2cccnc2)s1.O=C(O)C(F)(F)F,91
17,COCCNC(=O)c1ccc(OC2CCN(CC(C)=Cc3ccccc3)CC2)c(Cl)c1,94
18,O=C(Cc1cccc(Cl)c1)N1CCc2cc3nccc(N4CCN5CCC[C@H]5C4)c3cc21,96
19,C=CCOC1OC(COC(c2ccccc2)(c2ccccc2)c2ccccc2)C(OC(C)=O)C(OC(C)=O)C1NC(C)=O (stereo not given),93
20,CN(c1ccc(C(=O)N[C@@H](CCC(=O)O)C(=O)O)cc1)S(=O)(=O)c1ccc2nc(N)[nH]c(=O)c2c1,97

# Tested on: Plasmodium falciparum
# Assay: GSK_TCMDC: Inhibition of Plasmodium falciparum Dd2 in whole red blood cells, using parasite LDH activity as an index of growth. Test compounds present at 2uM
# Type: functional
row,Structure (SMILES),Inhibition [%]
1,O=C(Nc1cccc(-c2cccc(-c3nc4cc(F)ccc4[nH]3)c2)c1)c1c[nH]cn1,87
2,O=C(Nc1ccc(Oc2ccccc2)cc1)N(Cc1ccc(-c2cccc(CN3CCNCC3)c2)cc1)C1CCN(Cc2ccccc2)CC1.O=C(O)C(F)(F)F,53
3,CC1(C)NC(N)=NC(=N)N1OCOc1ccc(Cl)cc1.Cl,96
4,CC(C)Nc1nc(NC2CCCCC2)nc(N2CCCCCCC2)n1,96
5,Cl.Nc1c(C(=O)NCCCCN2CCN(c3nsc4ccccc34)CC2)sc2ccccc12,0
6,COc1ccc2nccc([C@@H](O)CN3CCC(NCc4ccc5c(c4)NC(=O)C(C)(C)O5)CC3)c2c1.O=C(O)C(=O)O,70
7,O=S(=O)(Nc1cccc(CCN2CCCCC2CCN2CCCC2)c1)c1cccc2ccccc12 (stereo not given),6
8,COC(=O)c1cc(OC2CCOC2=O)cc2c1OC(C)(C)O2 (stereo not given),0
9,CC1CCN(CC[C@H]2CCCN2S(=O)(=O)c2cccc(NC(=O)c3cc4ccccc4s3)c2)CC1,41
10,COc1ccc(C(=O)N2CCc3cc4nccc(N5CCN6CCC[C@H]6C5)c4cc32)cc1,50
11,CN1CCCN(c2ccnc3cc4c(cc23)N(C(=O)c2ccc(Cl)cc2Cl)CC4)CC1.Cl,51
12,CCCCCCCN1CC[C@@H](C[C@H](N)Cc2ccnc3ccc(OC)cc23)[C@@H](CC)C1.O=C(O)C(=O)O,51
13,Cc1ccc(CCNCC(O)c2cccc(C(F)(F)F)c2)cc1.Cl (stereo not given),83
14,CCN(CC)c1nc(Nc2cc(C)ccc2C)nc(Nc2ccccc2O)n1,99
15,Nc1nc(N)c2c(ccc3c2ccn3Cc2cccc3ccccc23)n1,95
16,N#Cc1ccc(-c2cnc3ccc(NCCc4cccnc4)nn23)cc1,81
17,NC(Cc1cccc(I)c1)C(=O)NCC1CCCO1.O=C(O)C(F)(F)F (stereo not given),50
18,COc1ccc(Cn2c(Nc3cccc(C(F)(F)F)c3)nc3ccc(C(=O)NCCN4CCCC4)cc32)cc1Cl,6
19,CCCCSc1c(CNCCCCCCNCc2ccc3ccccc3c2SCCCC)ccc2ccccc12.CS(=O)(=O)O,62
20,CCCCN1CCN(CCCCNc2c3ccccc3nc3ccccc23)CC1.Cl,5

row,Structure (SMILES),Inhibition [%]
1,CN1CCCc2cc(NC(=O)c3cc(-c4ccc(Cl)cc4)cs3)ccc2C1.O=C(O)C(F)(F)F,34
2,Cc1cccc(Cn2c(C(N)=O)nn(-c3ccc([N+](=O)[O-])cc3C#N)c2=S)c1,48
3,CN(CCCNCc1cccc2ccccc12)CCCNCc1cccc2ccccc12.Cl,94
4,C[C@H](Cc1ccc(OCCCCCCOc2ccc(C[C@@H](C)NC(=O)[C@H](O)c3cccc(Cl)c3)cc2)cc1)NC[C@H](O)c1cccc(Cl)c1,99
5,Nc1ncc(-c2ccc3nccc(-c4ccncc4)c3c2)cc1S(=O)(=O)N1CCOCC1,99
6,CN(C)CCOc1ccc2nc(-c3cccc(OCc4ccccc4)c3)[nH]c2c1C#N,86
7,CCn1c(-c2nonc2N)nc2c(-c3cc4ccccc4s3)ncc(C(=O)N3CCC(N)C3)c21.O=C(O)C(F)(F)F (stereo not given),66
8,Nc1ccc2[nH]cc(C3CCN(CC4CCC(NC(=O)/C=C/c5ccccc5Cl)CC4)CC3)c2n1 (stereo not given),45
9,Cc1nc2ccccn2c1C1(O)C(=O)Nc2c(Cl)cc(Cl)cc21 (stereo not given),62
10,Cc1csc2nc(-c3ccccn3)nc(Nc3ccncn3)c12.O=C(O)C(F)(F)F,85
11,CCC(NC(=O)c1ccccc1NC(=O)c1ccc(C)cc1)C(=O)OC (stereo not given),86
12,Cc1cc2[nH]c(-c3ccc(C(=O)NCCCN4CCN(c5cccc(Cl)c5)CC4)s3)nc2cc1Cl,93
13,CC(=O)Nc1nc(C(=O)Nc2ccc(-c3cccc(-c4nc5cccc(C)c5[nH]4)c3)cc2)cs1,73
14,Cc1cccc2nc(-c3ccc(-c4cccc(NC(=O)Nc5ccsc5)c4)s3)[nH]c12,29
15,C[C@@H](N/C(=N\c1ccc(-c2ccccc2)cc1)Nc1ccc(C#N)cc1O)c1ccc(Br)cc1,95
16,COc1ccc(CNC2Cc3ccccc3C2)cc1-c1ccc(S(=O)(=O)NCc2cccnc2)s1.O=C(O)C(F)(F)F,18
17,COCCNC(=O)c1ccc(OC2CCN(CC(C)=Cc3ccccc3)CC2)c(Cl)c1,95
18,O=C(Cc1cccc(Cl)c1)N1CCc2cc3nccc(N4CCN5CCC[C@H]5C4)c3cc21,4
19,C=CCOC1OC(COC(c2ccccc2)(c2ccccc2)c2ccccc2)C(OC(C)=O)C(OC(C)=O)C1NC(C)=O (stereo not given),66
20,CN(c1ccc(C(=O)N[C@@H](CCC(=O)O)C(=O)O)cc1)S(=O)(=O)c1ccc2nc(N)[nH]c(=O)c2c1,3
